Only some compounds are listed: those with a hit (about 6.8% of all), similar ones and a draw of the others.
MK inhibit = inhibitors of Streptococcus pneumoniae mevalonate kinase | purified MK, PK/LDH-coupled NADH absorbance 340 nm | inhibition, % at 10 µM | hit rate 0.48% among 65,000;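 active means ranked among the strongest by inhibition in the single 10 µM screen, a fixed top-ranked set picked for dose follow-up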
Autofluor 339 = intrinsic fluorescence of library compounds, ex339/em460 – biochemical, MLSMR library, data from DPM-DC assay, artefact control, profiling panel; compound autofluorescence, ex339/em460 nm, NADH buffer; active compounds read high; 1 = no-compound wells, NADH background; fluorescence fold increase at 10 µM; hit rate 5.5% among 65,000;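 active means at 10 µM, mean starting fluorescence two-fold or more over control wells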;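 further: signal is the first read of a kinetic run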
NADH coupling = inhibition of NAD/NADH coupling enzymes, library profiling. coupled PK/LDH NADH assays, four targets. IC50, µM (titrated, usually from 10 µM). hit rate 0.02% among 65,000. AID 774;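 active means single-dose screening hits from any of four coupled enzyme assays that gave an IC50 when retested across doses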;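 further: the DPM-DC format reads NADH fluorescence rather than 340 nm absorbance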
DPM-DC inhibit = blocks S. pneumoniae diphosphomevalonate decarboxylase; purified DPM-DC, PK/LDH coupled NADH fluorescence; calls only at 10 µM; hit rate 0.49% among 65,000;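 active means the 320 compounds with the highest percent inhibition in the single-dose primary screen, excluding strongly autofluorescent ones, cut at about 32% in these data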;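 further: kinetic rate of NADH fluorescence loss reporting ADP formed by the decarboxylase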
Abs 340nm = compound absorbs light at 340 nm | compound absorbance at 340 nm, fold over control | fold change at 10 µM | 65,000 tested, under 10 active;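 active means at 10 µM dose, initial 340 nm absorbance at least 2 fold that of control wells; inactive means change under 2 fold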;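 further: initial absorbance extrapolated from kinetic A340 decline of NADH oxidation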
PMK inhibit = inhibitors of Streptococcus pneumoniae phosphomevalonate kinase; purified PMK, PK/LDH-coupled NADH absorbance 340 nm; inhibition, % at 10 µM; hit rate 0.49% among 65,000;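 active means top-ranked compounds by inhibition in the single 10 µM screen, taking a fixed number of the strongest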
Large screens that a line does not name were inactive.

COc1ccc2cc(C(=O)NC3CCCCC3)c(=O)oc2c1	Autofluor 339 3.5 (not shown: DPM-DC inhibit)
CCc1cc2c(=O)c(-n3cnc4ccccc43)coc2cc1O	Autofluor 339 4.22 (not shown: DPM-DC inhibit)
COc1ccc(-c2cc(=O)oc3c(C)c(O)c(CN(C)C)cc23)cc1	Autofluor 339 2.4
CCc1ccccc1NC(=O)CSC1=C(C#N)C(c2ccc3c(c2)OCO3)C2=C(CCCC2=O)N1 (stereo not drawn)	none
COc1nc2ccccc2cc1-c1noc(-c2cccnc2)n1	none
CCc1cc(=O)oc2c(CN3CCCC3)c(O)c(Cl)cc12	Autofluor 339 2.3 (not shown: DPM-DC inhibit)
CCOC(=O)c1cc2c(=O)n3ccccc3nc2n(CCCOC)c1=NC(C)=O	Autofluor 339 2.44 (not shown: DPM-DC inhibit)
N#Cc1c(-c2ccco2)cc(-c2cccnc2)nc1N	Autofluor 339 3.7 (not shown: DPM-DC inhibit)
O=C(CSc1n[nH]c(=O)n1C1CC1)Nc1cc(Cl)ccc1Oc1ccccc1	none
CCOC(=O)CCc1nc2ccccc2[nH]c1=O	Autofluor 339 2.21
COc1ccc(NC(=O)c2oc3ccccc3c2NC(=O)c2ccc(OC)c(OC)c2)c(OC)c1	Autofluor 339 5.05 (not shown: DPM-DC inhibit)
O/N=C1\CCC\C1=C/c1ccco1	DPM-DC inhibit active
COCCn1c(=N)c(C(=O)NCCc2ccc(OC)cc2)cc2c(=O)n3cccc(C)c3nc21	Autofluor 339 2.69
Nc1c(S(=O)(=O)c2cccs2)c2nc3ccccc3nc2n1/N=C/c1cccc(O)c1	Autofluor 339 3.96 (not shown: DPM-DC inhibit)
O=c1[nH]c2cc3c(cc2cc1CN(Cc1nnnn1CC1CCCO1)C1CCCCC1)OCO3 (stereo not drawn)	none
COc1ccc(-c2cc3ccc(OCc4nn[nH]n4)cc3oc2=O)cc1OC	none
CCOC(=O)Cc1c(C)nc2c(-c3ccccc3)c[nH]n2c1=O	Autofluor 339 2.2 (not shown: DPM-DC inhibit)
Nc1c(S(=O)(=O)c2ccccc2)c2nc3ccccc3nc2n1/N=C/c1ccco1	none
CCN1CCn2c3c(c4cc(Cl)ccc42)CCCC31 (stereo not drawn)	none
O=C(CCN1CCc2ccccc2CC1)c1ccc2c(c1)OCCO2	none
C=CCN(CC=C)c1nc2ccccc2nc1C(C#N)C(=O)OCCOC (stereo not drawn)	Autofluor 339 2.2
Cc1ccc(S(=O)(=O)C(C#N)c2nc3ccccc3nc2N2CCCC2)cc1 (stereo not drawn)	Autofluor 339 3.79 (not shown: DPM-DC inhibit)
C=CCn1c(O)c(CN2CCOCC2)c(C)c(C#N)c1=O	none
c1ccc(-c2nn3c(-c4ccco4)nnc3s2)nc1	none
Nc1cc(C2CCCC2)nn1-c1ccccc1	none
CCCc1c(C)c2ccc(OCC(C)=O)cc2oc1=O	Autofluor 339 5.1 (not shown: DPM-DC inhibit)
O/N=C1/CCCSc2ccccc21	none
Cn1c(NCCO)nc2c(c1=O)C1(CCCCC1)Cc1ccccc1-2	Autofluor 339 2.21 (not shown: DPM-DC inhibit)
CC(C)OC(=O)CCC1(C(=O)O)CCC(=O)NC1 (stereo not drawn)	PMK inhibit 25
CC(C)CCSc1nc(N)c(C#N)cc1C#N	none
O=C(Nc1cccc2nsnc12)C1CC(=O)N(c2ccccc2)C1 (stereo not drawn)	none
CC1(C)NC(=O)NC2(C)NC(=O)NC(C)(C)C12 (stereo not drawn)	none
O=C(c1cccn2c(=O)c3cc(Cl)ccc3nc12)N1CCN(Cc2ccc3c(c2)OCO3)CC1	Autofluor 339 4.9 (not shown: DPM-DC inhibit)
CC(C)Oc1cc2oc(=O)c3c(c2cc1Cl)CCC3	Autofluor 339 2.3
c1ccc(-c2nc(NC3CC3)nc(-n3ccnc3)n2)cc1	none
O=C(NCc1cccnc1)C1c2ccccc2C(=O)N1Cc1ccco1 (stereo not drawn)	none
CCOc1ccc(N(CC(=O)NC2CCCC(C)C2C)S(=O)(=O)c2c(C)noc2C)cc1 (stereo not drawn)	DPM-DC inhibit active
CCc1ccc2[nH]cc(C(=O)N3CCCCCC3)c(=O)c2c1	none
CC(C)OC(=O)CSc1nnc(-c2cnccn2)n1-c1ccccc1	none
CCc1nc(SCC(=O)N2CCC(C)CC2)c2c(=O)n(C)c(=O)n(C)c2n1	none
COc1ccc(-c2cc3nc(C4CCN(C(=O)OC(C)(C)C)CC4)c(C(=O)O)cn3n2)cc1	Autofluor 339 2.7
CC(=O)Oc1cc2oc(=O)c3c(c2cc1Cl)CCC3	Autofluor 339 4.9 (not shown: DPM-DC inhibit)
COc1ccc(-c2oc3ncn4nc(COc5ccccc5)nc4c3c2-c2ccc(OC)cc2)cc1	Autofluor 339 2.42 (not shown: DPM-DC inhibit)
COC(=O)C1=CNC=C(C(=O)OC)C1c1ccccc1Cl	Autofluor 339 3.6 (not shown: DPM-DC inhibit)
O=C(CN1C2=NCCN2c2ccccc21)C12CC3CC(CC(C3)C1)C2	none
O=S(=O)(CCN(CCS(=O)(=O)C(F)(F)F)CC1CCCO1)C(F)(F)F (stereo not drawn)	none
CCc1cc(=O)oc2cc(C)c(CN3CCCC3)c(O)c12	none
CCC1Cc2c(nc3c4c(nc(N5CCOCC5)c(C#N)c24)NC(C)=N3)O1 (stereo not drawn)	Autofluor 339 3.33 (not shown: DPM-DC inhibit)
Cc1ccc(S(=O)(=O)NC2=NCCC2)cc1	none
CC(C)c1nc2oc3c(NCc4cccnc4)ncnc3c2c2c1CCC2	Autofluor 339 2.1
COc1ccc(-c2oc3ncn4nc(Cc5ccccc5)nc4c3c2-c2ccc(OC)cc2)cc1	Autofluor 339 2.37 (not shown: DPM-DC inhibit)
Cc1ccc2nc(SCC(=O)N3CCCC3)[nH]c2c1	none
COc1cccc(OCCOc2c(OC)cccc2OC)c1	none
COC(=O)c1cc(=O)nc2sccn12	PMK inhibit 27
C=CCn1c(=O)n(CCOC)c(=O)c2sc3ccccc3c21	Autofluor 339 2.4 (not shown: DPM-DC inhibit)
O=C(CN1C(=O)CCC1=O)Nc1nc(-c2nc3ccccc3s2)cs1	Autofluor 339 2.1 (not shown: DPM-DC inhibit)
CCOC(=O)N1CCN(C(=O)Cc2ccsc2)CC1	none
Cc1ccc2cc(C(c3nnnn3CC3CCCO3)N3CCc4ccccc4C3)c(=O)[nH]c2c1 (stereo not drawn)	none
Cc1ccccc1Cn1nc(C)c(NC(=O)c2cc3nc(-c4ccco4)cc(C(F)(F)F)n3n2)c1C	none
Cc1cc(N2CCN(c3ccccn3)CC2)n2c(nc3ccccc32)c1C#N	Autofluor 339 2.24
CC(C)n1c(CCC(=O)O)ccc1-c1ccccc1	none
Cc1ccc(CNC(=O)CN(C)S(=O)(=O)c2cccc3cccnc23)cc1	none
CC1=C(C(=O)Nc2ccccc2)C(c2ccc3c(c2)OCO3)C2=C(CCCC2=O)N1 (stereo not drawn)	Autofluor 339 2.22
COc1ccc(CN2C(=O)c3cccnc3C2Nc2cc(Cl)ccc2OC)cc1 (stereo not drawn)	MK inhibit 83
CC(C)CNC(=O)c1cc(-c2ccco2)on1	none
CC1(C)Cc2nc3sc4c(=O)[nH]cnc4c3cc2CS1	Autofluor 339 2.8, DPM-DC inhibit active
O=c1c2[nH]c3cccc(Cl)c3c2ncn1CCN1CCCCC1	none
CC(C)Cc1nc2oc3c(NCC4CCCO4)ncnc3c2c2c1CCC2 (stereo not drawn)	Autofluor 339 2.6
CC1CCN(CCCn2c(=S)[nH]c3ccc(N4CCOCC4)cc3c2=O)CC1	Autofluor 339 3.2
COc1cc(C2/C(=C(/O)c3ccc(F)cc3)C(=O)C(=O)N2CCCC(=O)O)ccc1O (stereo not drawn)	none
CC1CCCN(c2nc3c(c(=O)[nH]c(=O)n3C)n2CCSc2ncccn2)C1 (stereo not drawn)	none
CCOC(=O)C(CO)(NC(C)=O)C(=O)OCC	none

Screening results deposited in PubChem BioAssay by SRMLSC.
